Mtb FBA inh: inhibits M. tuberculosis FBA enzyme. P9WQA3. purified M. tuberculosis FBA, fluorescence read-out. inhibition, % at 1 µM. actives 2.3% (n = 360,000). AID 588726;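 note: 0% = vehicle and 100% = reference inhibitor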
GDH-TPI counter-1: inhibits GDH-TPI coupling enzymes, artifact for Mtb FBA screen; GDH-TPI coupled enzyme counterscreen, NADH absorbance; actives 1.2% (n = 360,000); inhibition, % at 4.8 µM; in the data active = inhibition above about 30%;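 note: 0% = DMSO wells and 100% = wells lacking the enzyme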
RecA intein inh: inhibitors of M. tuberculosis RecA intein splicing; AID 2221; P9WHJ3; inhibition, % (no concentration beside the values); cell-free RecA intein splicing, fluorescence; actives 0.75% (n = 290,000); in the data active = inhibition above about 30%; inconclusive = no clear call, values can overlap the other calls;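 note: 0% = vehicle wells and 100% = reference inhibitor control wells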
UGM FP inh: inhibitors of M. tuberculosis UDP-galactopyranose mutase; purified UGM, fluorescence polarization probe displacement; AID 504406; P9WIQ1; actives 0.06% (n = 320,000); inhibition, % at 10 µM; in the data active = inhibition above about 10%, passing the limit was not always enough; inconclusive = no clear call, values can overlap the other calls
Target sequence (P9WIQ1 whole entry, looked up): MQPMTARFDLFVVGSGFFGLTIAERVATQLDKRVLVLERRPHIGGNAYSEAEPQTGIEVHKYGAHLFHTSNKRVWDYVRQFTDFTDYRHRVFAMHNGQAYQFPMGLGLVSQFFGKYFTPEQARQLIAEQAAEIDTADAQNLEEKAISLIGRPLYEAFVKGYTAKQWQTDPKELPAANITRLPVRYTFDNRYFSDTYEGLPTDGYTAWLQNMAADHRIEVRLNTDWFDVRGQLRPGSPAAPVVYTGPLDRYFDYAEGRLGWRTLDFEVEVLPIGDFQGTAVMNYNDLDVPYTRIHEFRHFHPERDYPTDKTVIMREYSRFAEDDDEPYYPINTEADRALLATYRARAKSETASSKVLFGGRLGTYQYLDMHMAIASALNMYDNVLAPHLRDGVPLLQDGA
Rv3671c protease: inhibitors of M. tuberculosis serine protease Rv3671c; P9WHR9; inhibition, % at 5.96 µM; actives 0.048% (n = 320,000); in the data active = inhibition above about 38%;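 note: extracellular domain of Rv3671c used as enzyme; 0% = enzyme with DMSO and 100% = no enzyme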
Mtb betalactam: beta-lactam sensitization of Mtb H37Rv; M. tuberculosis H37Rv growth with meropenem, percent inhibition; inhibition, % at 25 µM; actives 0.27% (n = 330,000); AID 434955; call rule not given here;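 note: growth measured after seven days incubation then overnight dye step; 0% = bacteria only wells and 100% = bacteria with antibiotic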
Mtb FBA inh conf: Mtb FBA inhibition, confirmed; shares compounds with Mtb FBA inh; purified M. tuberculosis FBA, fluorescence read-out; inhibition, % at 1 µM; actives 78% (n = 5,600);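 note: 0% = vehicle wells and 100% = reference inhibitor wells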
GDH-TPI counter-2: inhibits GDH-TPI coupling enzymes, flagging Mtb FBA hits; GDH-TPI coupled enzyme counterscreen, fluorescence; shares compounds with Mtb FBA inh; inhibition, % at 1 µM; AID 652141; actives 81% (n = 5,600); in the data active = inhibition above about 10%
Numbers without * were called inactive; ? = inconclusive; . = no result shown; + = active, no number. Rows were chosen to be rich in hits. Some 4% of all compounds tested hit in one or more screens of this group. Cut-off read from the data, not from the text of the source, unless noted: active = inhibition above about 27%; inactive = the rest.

SMILES | Mtb FBA inh | GDH-TPI counter-1 | RecA intein inh | UGM FP inh | Rv3671c protease | Mtb betalactam | Mtb FBA inh conf | GDH-TPI counter-2
CC(=O)Nc1cc2cc(NS(=O)(=O)c3ccc(C)cc3)ccc2oc1=O | -6 | -10 | -2 | 4 | -2 | -4 | . | .
COc1ccc2[nH]c(=O)c(-c3nnn(-c4ccccc4)n3)cc2c1 | 34* | 9 | -4 | 6 | -6 | 5 | 176* | 128*
CCc1cc(=O)oc2cc(C)cc(OC(C)C(=O)NCC(O)c3ccccc3)c12 (configuration not stated) | 59* | -7 | -4 | 1 | 9 | 1 | + | +
Cc1nc2nc(NCc3cccs3)nn2c(C)c1Cl | 35* | 3 | -1 | 0 | -23 | -8 | 62* | 41*
Cn1c(=O)c2cc(NC(=S)NCc3ccccc3F)ccc2n1C | 57* | 8 | . | . | . | . | 18 | 12*
O=C(Nc1nnc(-c2ccccc2F)s1)C1CCCO1 (configuration not stated) | 2 | -1 | 1 | 1 | -4 | 2 | . | .
CN(C(=O)OC(C)(C)C)c1ccc(-c2nc3ccccc3s2)cc1 | 45* | 18 | 4 | 0 | -14 | 79 | + | +
O=c1c(/C=N/N2CCOCC2)c(O)n(-c2ccccc2)c(=S)n1-c1ccccc1 | -5 | 21 | -3 | 0 | 2 | 3 | . | .
CCOc1cc(S(=O)(=O)N2CCN(S(=O)(=O)CC)CC2)c(OCC)cc1-n1cnnn1 | 9 | 1 | 0 | -3 | -11 | 4 | . | .
N#Cc1c(N)n(-c2cccc(O)c2)c2nc3ccccc3nc12 | 84* | 20 | -217 | 0 | -2 | 100 | + | +
Cc1cc(=O)oc2cc(NC(=O)COc3cccc(C(F)(F)F)c3)ccc12 | 41* | 16 | . | -3 | -4 | 1 | 71* | 50*
CCOC(=O)c1[nH]c2ccc(OC)cc2c1NC(C)=O | 34* | 8 | 0 | -1 | 3 | 8 | 5 | -2
COc1ccc(-c2ccc3c(c2)CN(C(=O)NC2CCCCC2)Cc2cnnn2-3)cc1 | 86* | . | . | . | . | . | 52* | 41*
COc1ccccc1-c1nnc(SCC(=O)Nc2oc(C)c3c(C)n[nH]c(=O)c23)n1C | 4 | 4 | -2 | 3 | 4 | -13 | . | .
COC(=O)c1ccc(CNC(=O)COC(=O)c2ccccc2-c2ccccc2)cc1 | 1 | -7 | 2 | 3 | 2 | -8 | . | .
CCOC(=O)C1CCCN(C(=O)c2ccc(F)c(Cl)c2)CC1 (configuration not stated) | -1 | -2 | . | . | . | . | . | .
Nc1ccc(/C=C/C(=O)c2ccco2)cc1 | -9 | 6 | -2 | -2 | -7 | 82 | . | .
O=C(c1ccc(F)cc1)n1ccc(-c2cnc(-c3ccccc3)s2)n1 | 47* | 22 | 4 | 2 | 0 | 4 | 81* | 59*
COc1ccc(-c2c(C)oc3c(CN4CCOCC4)c(O)ccc3c2=O)cc1 | 104* | 10 | -1 | -1 | 11 | -9 | 60* | 51*
COc1ccc(OC)c(/C=N/NC(=O)Cc2nc3ccccc3[nH]2)c1 | 74* | 14 | 4 | 0 | -115 | -2 | 51* | 30*
COc1ccc2[nH]c(=O)c(-c3noc(-c4ccccc4)n3)cc2c1 | 32* | 8 | -27 | -1 | -12 | 54 | 165* | 117*
C/C(=N/NC(=O)c1ccc(C)s1)c1cccc(NC(=O)c2ccoc2C)c1 | -2 | 8 | . | 2 | -10 | 2 | . | .
Cn1nc(C(C)(C)C)cc1C(=O)N1CCCC(C)(C(=O)NS(=O)(=O)C2CC2)C1 (configuration not stated) | 2 | -4 | . | . | . | . | . | .
CCOc1ccc(-c2cc(C(=O)N/N=C(\C)c3cccnc3)c3ccccc3n2)c(OCC)c1 | 1 | 6 | -1 | 1 | . | 4 | . | .
COc1ccc2oc(=O)c(C(=O)N3CCN(C(=O)c4ccco4)CC3)cc2c1 | 34* | 1 | -19 | -3 | 2 | -7 | 115* | 76*
SMILES | Mtb FBA inh | GDH-TPI counter-1 | RecA intein inh | UGM FP inh | Rv3671c protease | Mtb betalactam | Mtb FBA inh conf | GDH-TPI counter-2
COc1ccccc1N1CC(O)=C(c2nc3ccccc3c(=O)[nH]2)C1=N | 38* | 22 | 1 | 0 | -9 | -3 | 146* | 111*
CCOc1cc(S(=O)(=O)NCCc2ccccc2C)c(OCC)cc1-n1cnnn1 | 51* | 7 | 3 | -1 | -1 | 7 | 22 | 12*
C(=NN1CCCCCC1)c1ccccc1 | 1 | 7 | . | . | . | . | . | .
COc1ccc(C(C)NC(=O)C2CCN(CCOc3ccc(Cl)cc3Cl)CC2)cc1OC (configuration not stated) | -2 | 9 | . | . | . | . | . | .
COc1ccc2c(c1)c(=O)oc1c(C)c(OCc3cc(C(=O)O)oc3C)ccc12 | 43* | 3 | 1 | 1 | -9 | 22 | -4 | -7
O=C(Cc1ccc(F)cc1)Nc1ccc2[nH]ncc2c1 | -2 | -2 | 0 | 0 | 11 | 4 | . | .
Cc1c(CCC(=O)O)c(=O)oc2cc(OCc3cccc(F)c3)ccc12 | 86* | 8 | -2 | -2 | -4 | 3 | 9 | 0
NC(=O)c1sc2nc(-c3ccco3)ccc2c1N | 53* | 10 | -20 | 0 | 6 | -1 | + | +
O=C(NCCO)/C(=C\c1ccc(Br)cc1)NC(=O)c1cccs1 | 0 | 10 | -1 | -5 | 1 | -2 | . | .
COCCCNC(=O)Cc1c(C)c2c(cc(C)c3c(C)c(C)oc32)oc1=O | 8 | 9 | 0 | . | . | . | . | .
Nc1nc(Nc2ccc(Cl)cc2)nc(NCCO)c1[N+](=O)[O-] | 2 | 21 | 4 | -1 | 2 | -3 | . | .
COc1ccc(-c2nc(C#N)c(NCCc3ccccc3)o2)cc1 | 80* | 13 | -1 | 1 | 9 | -3 | 37* | 26*
COCCn1nnnc1CN1CCC(O)(c2cccc(C(F)(F)F)c2)CC1 | -2 | -4 | -1 | -3 | 4 | 3 | . | .
Cc1cccnc1NC(=O)Nc1cccc2ccccc12 | 56* | -2 | 1 | 0 | -6 | 32 | 90* | 73*
CC(C)Oc1ccc(S(=O)(=O)N2CCOCC2)cc1NC(=O)c1ccc(Cl)c(S(=O)(=O)N2CCOCC2)c1 | 4 | 7 | . | . | . | . | . | .
